{"source": "PubChem BioAssay (NCI)", "note": "Compounds without any hit were thinned out: in the full panel of roughly 79,000, 15% have a hit. Values without a mark were called inactive. No stated cut-off is given here; in the data, active means growth inhibition above about 70%; inactive means the rest. Where a SMILES comes first, the peptide text is derived from it."}
{"assay": "NCI Yeast Anticancer Drug Screen. Data for the mlh1 rad18 strain (AID 175)", "conditions": "S. cerevisiae mlh1 rad18 strain growth inhibition; at 50.0 µM; active compounds read high", "experimental": "Growth inhibition of yeast strains with defined genetic alterations is measured as a screen for potential anti-cancer activity. Selected strains with alterations in DNA damage repair or cell cycle control were exposed to compounds and growth inhibition was measured relative to vehicle treated controls. The strain used in this assay is mlh1 rad18", "units": {"growth inhibition": "%"}}
{"compound": "CC1(C)C=Cc2c(cc(O)c3c(=O)c4cc(Cl)ccc4[nH]c23)O1", "growth inhibition": -12.1}
{"compound": "COc1ccc(C2NCCCC2c2ccccc2)cc1", "note": "(stereo not given)", "growth inhibition": -11.1}
{"compound": "CC(=O)Nc1nc(C)c(S(=O)(=O)Cl)s1", "growth inhibition": 19.6}
{"compound": "COc1ccc2ccccc2c1C1NC(=O)c2ccccc2N1", "note": "(stereo not given)", "growth inhibition": 0.1}
{"compound": "O=C(O)CCc1ccsc1", "growth inhibition": 4.45}
{"compound": "CC(C)(C)c1ccnc(C(O)(C(F)(F)F)C(F)(F)F)c1", "growth inhibition": -12.4}
{"compound": "CC1C(O)C(c2ccccc2)(c2ccccc2)C(C)CN1C", "note": "(stereo not given)", "growth inhibition": 3.45}
{"compound": "NC=O", "growth inhibition": -11.7}
{"compound": "Nc1ncnc2c1ncn2C1OC(C(=O)OCCO)C(O)C1O", "note": "(stereo not given)", "growth inhibition": -22.9}
{"compound": "CC(=O)Oc1ccc2c(c1)C(=O)CCCCCC(=O)O2", "growth inhibition": -10.8}
{"compound": "CCN(CC)CCCC#CCN1CCOCC1", "growth inhibition": -20.1}
{"compound": "C#CCCOC1(OC)N=NC(C)(C)O1", "note": "(stereo not given)", "growth inhibition": -24.6}
{"compound": "CCOC(=O)C(NC(=O)Cc1ccccc1)C1NC(C(=O)O)CS1", "note": "(stereo not given)", "growth inhibition": -13.8}
{"compound": "CCCCn1[nH]c(=O)ccc1=O", "growth inhibition": -3.3}
{"compound": "CCCCCn1c(=O)c2cc3c(=O)n(CCCCC)c(=O)c3cc2c1=O", "growth inhibition": -5.6}
{"compound": "CCC(C)(C)c1ccc([N+](=O)[O-])cc1", "growth inhibition": 2.35}
{"compound": "O=C(c1ccccc1)c1ccc2ccc(F)cc2c1C(=O)O", "growth inhibition": -7.7}
{"compound": "COC(=O)CCC1=C(C)C2=NC1=CC1=NC(=CC3=NC(=Cc4[nH]c(/c(=C\\O)c4C)=C2)C(C=O)=C3C)C(C)=C1CCC(=O)OC", "growth inhibition": 11.6}
{"compound": "Cc1cc2nc(Oc3ccccc3)nc(=O)n2o1", "growth inhibition": -9.2}
{"compound": "Cc1cnc2nc(C)c(C)nc2n1", "growth inhibition": 4.95}
{"compound": "Cc1ccccc1-c1nc2c([nH]1)c(=O)n(C)c(=O)n2C", "growth inhibition": 2.75}
{"compound": "CC1CCOCCCOC(=O)CCOCCC(=O)OCCCOCCCOC(=O)CCOCCC(=O)O1", "note": "(stereo not given)", "growth inhibition": -4.45}
{"compound": "CC(=O)c1c(-c2ccccc2)noc1C", "growth inhibition": -1.4}
{"compound": "CCOc1ccc(C(=O)C=O)cc1", "growth inhibition": 27.2}
{"compound": "C/C=C(\\C)C(=O)N/N=C\\C=C\\c1ccccc1", "growth inhibition": -7.05}
{"compound": "COC1=CC(=O)C=C(OC)C1=O", "growth inhibition": -11.6}
{"compound": "O=C(O)CC(/C=C\\C(=O)C(=O)O)=C\\O", "growth inhibition": -10.2}
{"compound": "CC(C)CC(NC(=O)C(Cc1ccccc1)NC(=O)CNC(=O)CN)C(=O)O", "note": "(stereo not given) (H-GGFL-OH; configuration not given here)", "growth inhibition": -12.4}
{"compound": "O=S(=O)(O)c1cc[n+]([O-])cc1", "growth inhibition": -8.65}
{"compound": "COc1ccc(C)cc1S(=O)(=O)c1c(Cl)cccc1[N+](=O)[O-]", "growth inhibition": -36.8}
{"compound": "O=C(NC(Cc1ccccc1)P(=O)(O)c1ccccc1)OCc1ccccc1", "note": "(stereo not given)", "growth inhibition": -12}
{"compound": "N#C[C@H](c1nc2ccccc2[nH]1)c1nc2ccccc2nc1Cl", "growth inhibition": 12.7}
{"compound": "CCc1n[nH]c(=O)n1/N=C/c1ccc(C)cc1", "growth inhibition": -2.25}
{"compound": "NC(Cc1ccc(O)cc1)C(=O)NCCS(=O)(=O)O", "note": "(stereo not given)", "growth inhibition": 0.65}
{"compound": "O=C(OCC1OC(OC(=O)c2ccccc2)C(O)C1OC(=O)c1ccccc1)c1ccccc1", "note": "(stereo not given)", "growth inhibition": 49.5}
{"compound": "NNc1nnc(NN)c2ccccc12", "growth inhibition": 4.7}
{"compound": "COc1cc(-c2cc(CCC(=O)Nc3ccccc3[N+](=O)[O-])n(-c3ccc([N+](=O)[O-])cc3[N+](=O)[O-])n2)ccc1O", "growth inhibition": -27.7}
{"compound": "OC1CCC(C#CC#CC2CCC(O)CC2)CC1", "note": "(stereo not given)", "growth inhibition": -1.7}
{"compound": "CCN(CC)Cc1cc(Nc2nc(/C=C/c3ccccc3)nc3ccccc23)ccc1O", "growth inhibition": -14.6}
{"compound": "COC(=O)CCCCCCCCCCC1C=CCC1", "note": "(stereo not given)", "growth inhibition": 0.5}
